Assay outcomes as filed in PubChem BioAssay.
FMDV antiviral: High Throughput Screening for Foot and Mouth Disease Virus Antivirals. FMDV antiviral cell-based qHTS. AID 1159524, 2015. Potency, µM (titrated, usually from 57.9 µM), without a hit: at the top dose activity change, negative = inhibition, usual class: inhibitors. 1.2% of 410,000 active; calls by dose curve; tested in HEK293T cells; note: read-out not given here; nearly all actives have a fitted effect of over 45% in size
AmpC inh no detg: qHTS Inhibitors of AmpC Beta-Lactamase (assay without detergent); P00811; AmpC nitrocefin hydrolysis, absorbance 480 nm, 0.0001% Triton; Potency, µM (titrated, usually from 57.1 µM), inactives show top-dose activity change, negative = inhibition, hits mostly inhibitors; 0.52% of 330,000 active; AID 485341, 2010;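 note: plate controls were no compound for no effect and no enzyme for full effect; nearly all actives have a fitted effect of over 20% in size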
Target sequence (P00811 whole entry, looked up): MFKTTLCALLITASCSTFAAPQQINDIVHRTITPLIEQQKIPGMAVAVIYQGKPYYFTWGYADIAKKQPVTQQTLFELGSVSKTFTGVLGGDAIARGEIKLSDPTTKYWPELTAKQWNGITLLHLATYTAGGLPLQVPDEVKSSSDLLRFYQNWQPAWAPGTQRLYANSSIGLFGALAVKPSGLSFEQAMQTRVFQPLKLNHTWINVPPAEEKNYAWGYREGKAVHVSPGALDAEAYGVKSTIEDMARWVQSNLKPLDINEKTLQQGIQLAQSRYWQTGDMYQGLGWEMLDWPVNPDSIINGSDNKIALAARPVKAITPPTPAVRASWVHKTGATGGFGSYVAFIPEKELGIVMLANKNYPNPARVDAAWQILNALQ
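20 mM phosphate pH 7.0 + 0.01% (detergent screen) or 0.0001% Triton X-100; 5.3 nM AmpC reagent; cpd preinc 15 min RT; nitrocefin (800 uM stock) to start; A480 q20 s × 4 min; Activity was normalised to no-enzyme and no-compound control wells.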
AmpC inh detg: qHTS Inhibitors of AmpC Beta-Lactamase (assay with detergent); P00811; AmpC hydrolysis of nitrocefin, absorbance 480 nm, 0.01% Triton; Potency, µM (top dose mostly 114 µM), without a hit: at the highest dose activity change, negative = inhibition, usual class: inhibitors; 0.041% of 370,000 active;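 note: 0% = no-compound wells and -100% = no-enzyme wells; nearly all actives have a fitted effect of over 25% in size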
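20 mM phosphate pH 7.0 + 0.01% (detergent screen) or 0.0001% Triton X-100; 5.3 nM AmpC reagent; cpd preinc 15 min RT; nitrocefin (800 uM stock) to start; A480 q20 s × 4 min; Activity was normalised to no-enzyme and no-compound control wells.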
Sm TGR block: qHTS Assay for the Inhibitors of Schistosoma Mansoni Peroxiredoxins; Potency, µM (titrated, usually from 114 µM), for inactives: at the highest dose activity change, negative = inhibition, hits mostly inhibitors; Schistosoma mansoni thioredoxin glutathione reductase (TGR), Q962Y6; purified TGR, DTNB reduction, TNB absorbance 405 nm; 3% of 360,000 active; note: nearly all actives have a fitted effect of over 60% in size
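First, TGR (20 nM dispensed) and NADPH were mixed with compound. Second, a 15 min room-temperature incubation followed. Third, further NADPH and then DTNB were added to start the reaction. Finally, TNB absorbance was monitored kinetically.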
AMA1-RON2 inh: qHTS for Inhibitors of AMA1-RON; Towards Development of Antimalarial Drug Lead: Primary Screen; Plasmodium falciparum AMA1 (3D7) - RON2 peptide interaction; AlphaScreen AMA1-biotinylated RON2 peptide binding; Potency, µM (doses to about 58.2 µM), for the others: top-dose activity change, negative = inhibition, usual class: inhibitors; 0.2% of 360,000 active; AID 720542, 2013;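 note: 0% = vehicle wells and -100% = peptide control; nearly all actives have a fitted effect of over 45% in size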
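AMA1 (3D7) with his tag at 25 nM final met compounds first, then biotinylated RON2 peptide at 25 nM; detection used donor plus acceptor beads, 10 µg/mL apiece, read by AlphaScreen after 30 min at room temperature.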
* hit, by the source's call; [ ] = dose if it differs, or a comment. Hits are enriched below; roughly 4.1% of the tested compounds scored in any of these assays. Unless noted, calls come from the whole dose curve; as a rule, active = well fitted curve in the direction sought with a large enough effect; inconclusive = small, poorly fitted or top-dose-only effect, or another doubt; inactive = no such curve, though single readings can be large; an effect the other way counts as inactive or inconclusive. Unless noted, % is set by controls: 0 for no effect and ±100 for the full control effect; potency is the fitted concentration of half-maximal effect.

Results for Cc1ccc(CS(=O)(=O)c2ccc(C(=O)N3CCN(c4ccccn4)CC3)cc2[N+](=O)[O-])cc1 ?
FMDV antiviral: 15.8µM*; AmpC inh no detg: 5.1%; AmpC inh detg: -5.9%; Sm TGR block: 31.6µM*; AMA1-RON2 inh: -5.8%

Results for Cc1cc(C(=O)CCl)c(C)n1Cc1ccco1 ?
FMDV antiviral: 28.2µM*; AmpC inh no detg: -9.3%; AmpC inh detg: 2.4%; Sm TGR block: 3.98µM*; AMA1-RON2 inh: -1.3%

Results for O=C(Nc1cccc(S(=O)(=O)NC2=NCCC2)c1)c1ccc(=O)[nH]c1 ?
FMDV antiviral: -19.2%; AmpC inh no detg: -6.3%; AmpC inh detg: -3.2%; Sm TGR block: 5.62µM*; AMA1-RON2 inh: 0.0%

Results for COc1cccc(C(=O)NC(=S)Nc2ccc(Cl)c(C(=O)O)c2)c1 ?
FMDV antiviral: 10.5%; AmpC inh detg: inconclusive; Sm TGR block: 31.6µM*; AMA1-RON2 inh: -1.7%

What do the screens show for `COc1cccc(/C(O)=C/c2nc3ccc(C(=O)NCCc4cccc(C)c4)cc3[nH]c2=O)c1`?
FMDV antiviral: inconclusive; AmpC inh no detg: 11.2µM*; AmpC inh detg: inconclusive; Sm TGR block: -9.5%; AMA1-RON2 inh: 119.6%

How did COc1ccccc1N1CCN(C(=O)c2cc3c(=O)oc4ccccc4c3s2)CC1 do in these assays?
FMDV antiviral: 15.7%; AmpC inh detg: -2.4%; Sm TGR block: -1.1%

Results for CCCN1C(=O)c2cc(C(=O)Nc3ccc(OC)cc3OC)ccc2C1Nc1ccc(OC)cc1OC (stereo not given) ?
FMDV antiviral: -15.3%; AmpC inh no detg: 156.2%; AmpC inh detg: 0.1%; Sm TGR block: 0.0%; AMA1-RON2 inh: 14.1µM*

How did Cc1ccc(C(CC(=O)Nc2ccc(F)c(Cl)c2)N2Cc3ccccc3C2=O)cc1 (stereo not given) do in these assays?
FMDV antiviral: 3.2%; AmpC inh detg: 17.6%; Sm TGR block: -0.2%

What do the screens show for `CCOc1cc(C(=O)Nc2ccc3oc(-c4ccc(CC)cc4)nc3c2)cc(OCC)c1OCC`?
FMDV antiviral: inconclusive; AmpC inh detg: -6.8%; Sm TGR block: -1.9%

What do the screens show for `O=C(O)[C@@H]1Cc2ccccc2N1`?
FMDV antiviral: -0.1%; AmpC inh no detg: -58.6%; AmpC inh detg: 0.7%; Sm TGR block: 56.2µM*; AMA1-RON2 inh: 2.7%

Results for O=c1c(-c2cc3ccccc3[nH]2)nc2ccccc2n1C(CCc1ccccc1)c1nc2ccccc2[nH]1 (stereo not given) ?
FMDV antiviral: 6.8%; AMA1-RON2 inh: 41.8%

Results for Cc1noc(C)c1C(=O)N1CCC2(CC1)CN(c1ccccn1)C2 ?
FMDV antiviral: -13.1%

Results for Cc1cc(Nc2cccc(F)c2)n2nc(-c3ccco3)nc2n1 ?
FMDV antiviral: 0.0%; AmpC inh detg: 9.5%; Sm TGR block: -32.1%

What do the screens show for `COC(=O)c1cc(=O)n(CCc2ccc(OC)c(OC)c2)c(=Nc2ccc(F)c(Cl)c2)s1`?
FMDV antiviral: 28.2µM*; AmpC inh no detg: -8.9%; AmpC inh detg: -20.7%; Sm TGR block: -24.2%; AMA1-RON2 inh: 1.5%

How did COC(=O)[C@@H]1CCCN1Cc1ccc2c(c1)CN(Cc1ccc3c(c1)CCCN3C)CCO2 do in these assays?
FMDV antiviral: -1.6%

How did O=C(NCc1cccnc1)Nc1cc(Cl)cc(Cl)c1 do in these assays?
FMDV antiviral: 38.7%; AmpC inh no detg: -29.2%; AmpC inh detg: -3.4%; Sm TGR block: -21.4%; AMA1-RON2 inh: 9.2%

What do the screens show for `O=C1C=CC2(O[C@H](c3ccccc3)[C@@H](c3ccccc3)O2)[C@H](Sc2ccccc2O)C1`?
FMDV antiviral: 7.94µM*; AMA1-RON2 inh: -11.8%

What do the screens show for `COc1ccc(C(=O)Oc2c(Sc3ccc(C)cc3)c(C)nn2C(C)(C)C)c(OC)c1`?
FMDV antiviral: inconclusive; AmpC inh detg: 3.5%; Sm TGR block: 8.7%

What do the screens show for `Nc1ccc(N(CCO)CCO)cc1`?
FMDV antiviral: -0.3%; AmpC inh no detg: -12.9%; AmpC inh detg: 6.3%; Sm TGR block: 7.08µM*; AMA1-RON2 inh: -23.0%

Results for O=C(c1ccco1)N1CCN(c2ncnc3c2nnn3Cc2ccccc2Cl)CC1 ?
FMDV antiviral: inconclusive; AmpC inh no detg: 127.9%; AmpC inh detg: -8.0%; Sm TGR block: -13.6%; AMA1-RON2 inh: 0.0%

How did O=c1ccc2cc(O[C@@H]3O[C@@H](CO)[C@H](O)[C@@H](O)[C@@H]3O)c(O)cc2o1 do in these assays?
FMDV antiviral: 6.1%; AmpC inh no detg: -16.1%; AmpC inh detg: 3.8%; Sm TGR block: -0.6%; AMA1-RON2 inh: -5.0%

What do the screens show for `Cc1ccc(OCC(=O)Nc2c(Cl)ccc3nsnc23)cc1C`?
FMDV antiviral: -18.4%; AmpC inh detg: -2.4%; Sm TGR block: -0.6%

How did O=C1C(Nc2ccccc2)=C/C(=N/S(=O)(=O)c2cccs2)c2ccccc21 do in these assays?
FMDV antiviral: inconclusive; AmpC inh no detg: 10µM*; AmpC inh detg: -5.2%; Sm TGR block: inconclusive; AMA1-RON2 inh: inconclusive

Results for Cc1ccc(Cn2c(=O)n(Cc3ccccc3Cl)c(=O)c3cccnc32)cc1 ?
FMDV antiviral: -14.3%; AmpC inh detg: 18.6%; Sm TGR block: 0.1%

Results for C/C(=C\c1ccccc1)C(=O)n1nnc2ccccc21 ?
FMDV antiviral: -17.2%; AmpC inh no detg: -11.7%; AmpC inh detg: -5.9%; Sm TGR block: 20µM*; AMA1-RON2 inh: -9.5%

How did Cc1ccc(OCC(=O)Nc2ccc(S(=O)(=O)Nc3ccccn3)cc2)cc1C do in these assays?
FMDV antiviral: 29.0%; AmpC inh no detg: -22.7%; AmpC inh detg: 0.5%; Sm TGR block: 6.8%; AMA1-RON2 inh: 5.5%

What do the screens show for `Cc1ccc(NC(=O)c2cc(S(=O)(=O)N3CCCCC3)c[nH]2)cc1C`?
FMDV antiviral: 6.6%; AmpC inh no detg: 7.08µM*; AmpC inh detg: inconclusive; Sm TGR block: 4.7%; AMA1-RON2 inh: -0.1%

What do the screens show for `CCCNC(=O)C1(C)CCCN(C(=O)c2ccc(F)cc2Cl)C1` (stereo not given)?
FMDV antiviral: -18.8%; AMA1-RON2 inh: -8.7%

What do the screens show for `COc1cccc(-c2nn(-c3ccccc3)cc2C(=O)n2nnc3ccccc32)c1`?
FMDV antiviral: 39.8µM*; AmpC inh no detg: -16.8%; AmpC inh detg: -5.5%; Sm TGR block: 4.0%; AMA1-RON2 inh: 13.6%

What do the screens show for `Cc1oc(-c2ccccc2)nc1CS(=O)CC(=O)NC1CCCCCC1` (stereo not given)?
FMDV antiviral: 63.1%; AmpC inh no detg: 52.1%; AmpC inh detg: -10.5%; Sm TGR block: 7.08µM*; AMA1-RON2 inh: 0.0%

Results for COc1ccccc1OCc1ccc(C(=O)NCc2ccco2)o1 ?
FMDV antiviral: 6.1%; AmpC inh no detg: 0.282µM*; AmpC inh detg: 0.2%; Sm TGR block: 39.8µM*; AMA1-RON2 inh: -0.2%
